PubChem BioAssay AID2783 (National Center for Advancing Translational Sciences (NCATS), 2010)
Inconclusive results are not listed. Calls of active or inactive are those of the source. Calls follow the shape of the dose curve; as a rule, active = well fitted inhibition curve with a large enough effect in the polarisation, with a control signal flat (not every such curve was filed as active); inconclusive = small, poorly fitted or top-dose-only effect, or effect the other way, or a change in a side signal; inactive = no such curve, though single readings can be large or run the other way; the % refers to the polarisation.

The compounds below were run against Menin (Homo sapiens) (UniProt O00255) (assay: Confirmation of Inhibitors Targeting the Menin-MLL Interaction in MLL Related Leukemias: Competition With Fluorescein Labeled MLL-derived Peptide). Conditions: Fluorescence polarization, fluorescein-MLL peptide displacement from menin; series mostly up to 100 µM.
Chain of Menin (Homo sapiens) (O00255 whole entry, looked up): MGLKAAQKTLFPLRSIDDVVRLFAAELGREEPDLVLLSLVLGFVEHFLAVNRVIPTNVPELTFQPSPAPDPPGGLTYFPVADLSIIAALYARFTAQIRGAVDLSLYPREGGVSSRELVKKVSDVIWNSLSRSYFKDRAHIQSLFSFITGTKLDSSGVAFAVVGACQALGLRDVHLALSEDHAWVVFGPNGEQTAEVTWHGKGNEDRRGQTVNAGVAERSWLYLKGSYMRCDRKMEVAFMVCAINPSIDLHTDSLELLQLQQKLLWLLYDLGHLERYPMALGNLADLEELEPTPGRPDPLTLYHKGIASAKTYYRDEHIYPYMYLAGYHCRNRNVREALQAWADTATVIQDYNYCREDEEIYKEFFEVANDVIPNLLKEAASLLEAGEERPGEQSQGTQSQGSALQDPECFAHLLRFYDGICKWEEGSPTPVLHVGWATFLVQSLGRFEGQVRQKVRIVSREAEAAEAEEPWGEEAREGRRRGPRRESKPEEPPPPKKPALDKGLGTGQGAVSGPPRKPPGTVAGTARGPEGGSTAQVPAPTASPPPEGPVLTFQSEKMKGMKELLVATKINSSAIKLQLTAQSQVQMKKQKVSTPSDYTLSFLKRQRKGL

outcome, inactive:
O=S(=O)(NCCc1c[nH]c2ccccc12)c1ccccc1
CCc1ccccc1NC(=O)COc1cccc(-n2cnnn2)c1
COc1ccc(Cn2nnnc2C(c2ccccc2)N2CCN(C3CCCC3)CC2)cc1 (centres undefined)
COc1ccccc1NS(=O)(=O)c1cc(NC(=O)Nc2cccc(C)c2)ccc1N1CCCCC1
CC(c1cc2ccccc2s1)N(O)C(N)=O (centres undefined)
CCC(=O)Nc1ccc(-c2cc(-c3ccccc3)nc(-c3ccc(NC(=O)CC)cc3)n2)cc1
Cc1cnc(NC(=O)C2C(=O)c3ccccc3S(=O)(=O)N2C)s1 (centres undefined)
CCOC(=O)Cn1c2ccccc2n2nc(CCC(=O)O)c(=O)nc12
O=S(=O)(c1ccc(-c2csc(Nc3ccc(Br)cc3)n2)cc1)N1CCCC1
O=[N+]([O-])c1ccc(S(=O)(=O)c2ccccc2)nc1
COc1ccccc1C(=O)Nc1ccccc1SC(=O)c1ccccc1OC
Cc1ccc(/C=C2\SC(=S)N(CC(=O)Nc3ncc(Cc4ccccc4Cl)s3)C2=O)cc1
COC(=O)c1cc(CNC(=O)CCCSc2ccccc2)ccc1OC
COc1ccc(C2=C(CN(C)C)C(c3ccccc3)c3ccccc3O2)cc1 (centres undefined)
COc1cc(OC)c2ccc(=O)oc2c1C(CCN1CCOCC1)c1ccc(N(C)C)cc1 (centres undefined)
Cc1cc2nc(-c3ccc(SCC(=O)Nc4ccc5c(c4)OCCO5)nc3)[nH]c2cc1C
CCCOc1ccc(C(=O)NNC(=S)NC(=O)c2cc(-c3ccc(Cl)cc3)nc3ccccc23)cc1
CCOC(=O)Cn1cnc2scc(-c3ccc(C)c(C)c3)c2c1=O
COc1ccc2nc(NC(=O)CSc3nnc(N)s3)sc2c1
COC1=C(Nc2ccccc2)C(=O)c2ccccc2C1=O
Cc1ccc(NC(=O)CN(C)C(=O)COc2cccc3cccnc23)cc1
O=C(Nc1ccc2c(c1)OCO2)c1ccccc1
CCOc1cc(C(c2c(C)[nH][nH]c2=O)c2c(C)[nH][nH]c2=O)cc(Br)c1OC
Cc1ccc(-c2cc(C(=O)Nc3cc(C)ccc3O)no2)cc1
C[N+]1(CCNC(=O)/C=N/O)CCCCC1
Cc1c(CCOC(=O)CC23CC4CC(CC(C)(C4)C2)C3)sc[n+]1Cc1ccc([N+](=O)[O-])cc1
Clc1ccc(-c2nnc(-c3ccccc3)nc2-c2c[nH]c3ccccc23)cc1
CCCCn1c(SCC(=O)NCc2ccc(OC)c(C(=O)O)c2)nc2cc(S(N)(=O)=O)ccc21
CCOC(=O)C1CCN(CC(O)COCc2ccccc2)CC1 (centres undefined)
CCc1ccc2c(c1)C(NC(C)=O)C(=O)N2CCN1CCOCC1 (centres undefined)
COC(=O)Cc1c(C)nc2nc(-c3ccc(OC)cc3)[nH]n2c1=O
COC(=O)c1ccccc1NC1=C/C(=N\S(=O)(=O)c2ccc(C(=O)O)cc2)c2ccccc2C1=O
COc1ccc(/C=C(\C#N)C(=O)NCc2ccccc2)cc1
c1ccc(-c2ccc(-c3csnn3)cc2)cc1
